Compounds with a hit are over-represented: about 6.9% of the library has one in this group of screens.
FXIIa inh mix: inhibitors of human coagulation factor XIIa, pooled mixtures | P00748 | purified FXIIa, fluorogenic substrate | inhibition, % at 5 µM | actives 0.2% (n = 62,000);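 also: 0% = enzyme without compound and 100% = no enzyme blank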
Her2 expr inh: inhibitors of human Her2 kinase expression; SKBR-3 HER2 protein level, AlphaScreen, 18-24 h; active compounds read low; HER2 level % of control, % at 10 µM; actives 0.69% (n = 65,000);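 active = HER2 level under 5% of the carrier-only control; inconclusive = no clear call, values can overlap the other calls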;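 also: 100% = DMSO carrier and 0% = 500 nM PU-H71 HSP90 inhibitor; lower value means stronger loss of Her2 protein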
M1 antag: antagonists of rat M1 muscarinic receptor. P08482. CHO-M1 cells, Fluo-4 calcium, ACh EC80 antagonist mode; active compounds read low. B-score at 10 µM. actives 3.4% (n = 64,000). AID 628;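 active = calcium fluorescence response, raw or row-and-column corrected B-score, differing from the plate sample mean either way at a set confidence level, mostly lower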
JNK3 inh: JNK3 (human) kinase inhibition; inhibition, % at 8 µM; actives 0.61% (n = 60,000); purified JNK3 kinase activity, HTS; P53779; in the data active = inhibition above about 17%;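 also: 0% = DMSO and 100% = reference inhibitor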
FXIa inh mix: blocks human factor XIa in pooled compound mixtures; purified FXIa, fluorogenic substrate; AID 680; P03951; inhibition, % at 5 µM; actives 0.19% (n = 62,000);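 also: each value is inhibition by a whole ten-compound pool holding the compound; 0% = enzyme with no mixture and 100% = wells lacking enzyme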
Target sequence (P03951 19-387 limits assumed): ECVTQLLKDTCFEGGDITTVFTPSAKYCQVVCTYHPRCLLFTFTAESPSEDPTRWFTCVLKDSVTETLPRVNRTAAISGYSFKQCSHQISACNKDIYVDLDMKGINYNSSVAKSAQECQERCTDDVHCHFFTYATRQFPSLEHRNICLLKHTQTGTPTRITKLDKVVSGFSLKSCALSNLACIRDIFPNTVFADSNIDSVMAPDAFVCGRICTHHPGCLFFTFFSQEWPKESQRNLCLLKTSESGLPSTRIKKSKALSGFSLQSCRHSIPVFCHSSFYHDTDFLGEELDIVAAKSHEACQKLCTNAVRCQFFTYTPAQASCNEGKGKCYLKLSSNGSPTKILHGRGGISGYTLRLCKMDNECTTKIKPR
Target sequence (P03951 388-625 limits assumed): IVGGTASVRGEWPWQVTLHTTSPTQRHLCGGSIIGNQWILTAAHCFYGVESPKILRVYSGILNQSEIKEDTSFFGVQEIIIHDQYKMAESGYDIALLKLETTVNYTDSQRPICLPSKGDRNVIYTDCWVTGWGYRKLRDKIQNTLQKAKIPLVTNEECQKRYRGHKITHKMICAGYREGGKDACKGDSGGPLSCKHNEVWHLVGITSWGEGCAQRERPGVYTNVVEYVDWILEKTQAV
M1 ag: M1 muscarinic receptor agonism; CHO-M1 cells, Fluo-4 calcium fluorescence, agonist mode; active compounds read high; B-score at 10 µM; actives 3% (n = 64,000);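 active = fluorescence rise, raw or as B-score row- and column-corrected plate score, outside the 99.7% band of its plate's samples, either direction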
M1 ag confirm: rat M1 muscarinic agonism, confirmation. shares compounds with M1 ag. fluorescence change (max-min) at 10 µM. AID 1488. actives 19% (n = 1,700). CHO-M1 cells, Fluo-4 calcium fluorescence, agonist mode; actives lie on both sides;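 active = fluorescence change differs from the solvent-only DMSO control mean at a set confidence level in both duplicate runs; inconclusive = differs from solvent-only control mean in just one of two runs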;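 also: an EC20 dose of acetylcholine follows compound addition during the same imaging run; raw fluorescence intensity difference in instrument units with no normalization to controls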
M4 agonist ctr: rat M4 muscarinic agonism, M1 counter-screen; shares compounds with M1 ag; CHO M4/Gqi5 cells, Fluo-4 calcium fluorescence, agonist mode; actives lie on both sides; fluorescence change (max-min) at 10 µM; actives 9% (n = 1,700); AID 1741;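 active = fluorescence change differing from the plate's solvent-only control wells at 99.7% confidence in both duplicates, whether higher or lower; inconclusive = differs from solvent controls in only one of two duplicates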
The depositor's hits bear a star; ? = inconclusive; nt = not tested or not shown. Rule as the data show it, unless noted: active = inhibition above about 20% (passing the limit was not always enough); inactive = the rest.

SMILES | FXIIa inh mix | Her2 expr inh | M1 antag | JNK3 inh | FXIa inh mix | M1 ag | M1 ag confirm | M4 agonist ctr
O=C(c1cc2nc(-c3ccco3)cc(C(F)(F)F)n2n1)N1CCN(c2ccccc2)CC1 | 5 | 83 | -0.51 | -1 | 8 | 2.3 | nt | nt
CCCCCCOC(=O)C(C#N)c1nc2ccccc2nc1N1CCCCC1 (stereo not given) | -21 | 93 | -2.2 | 7 | 11 | 9.9* | ? | 77
Cc1ccc(C2C(C#N)=C(N)SC(N)=C2C#N)c(C)c1 | 2 | 86 | -0.03 | 2 | 6 | 11* | -15 | -49
CCN(c1ccccc1)S(=O)(=O)c1ccc(F)cc1C | 5 | 102 | -0.018 | 3 | 0 | 15* | ? | -57
CCCn1c(SCCc2ccccc2)nc2c1c(=O)[nH]c(=O)n2C | 3 | 82 | -0.087 | -7 | 7 | 4.7* | ? | -60
Cc1ccc(S(=O)(=O)c2c(N)n(CCN3CCOCC3)c3nc4ccccc4nc23)cc1C | 3 | 68 | -0.2 | 6 | 0 | -0.048 | nt | nt
O=C(NCCc1ccc(Cl)cc1)C1CCN(S(=O)(=O)N2CCC3(CC2)OCCO3)CC1 | -13 | 102 | 0.046 | 0 | 1 | -0.52 | nt | nt
Cc1nnc(SCCCn2c(N3CCN(c4ccccc4)CC3)nc3c2c(=O)[nH]c(=O)n3C)s1 | -4 | 61 | -2.1* | -3 | 6 | 11* | -19 | ?
CC1CCCCN1C(=O)CSc1nc(C2CC2)nc2c1cnn2-c1ccccc1 (stereo not given) | 3 | 83 | -0.32 | nt | 6 | -0.84 | nt | nt
CCCCn1c(SCC(=O)Nc2nnc(CC)s2)nc2c1c(=O)n(C)c(=O)n2C | 0 | 102 | 0.44 | -5 | -9 | -0.39 | nt | nt
COc1ccc(S(=O)(=O)C(C#N)c2nc3ccccc3nc2N2CCCCC2)cc1 (stereo not given) | -13 | 102 | 0.12 | nt | 0 | -0.26 | nt | nt
c1ccc(Nc2cc(Nc3ccccc3)[nH]n2)cc1 | 1 | 70 | 0.18 | -1 | 4 | 0.91 | nt | nt
COc1cccc(NC(=O)CSc2ncnc3c2oc2ccccc23)c1 | 0 | 91 | -0.23 | 0 | 3 | 0.58 | nt | nt
CCc1cc2c(NCCC(=O)O)ncnc2s1 | 6 | nt | -0.16 | nt | 4 | 11* | -8.6 | -45
COc1ccc(OC)c(NC(=O)C2CCCN(S(=O)(=O)c3cccc4cccnc34)C2)c1 (stereo not given) | -8 | 77 | -1.7 | 10 | 3 | 5* | -33* | -48
COc1ccc(S(=O)(=O)N2CC3C4C=CC(C4)C3C2)cc1 (stereo not given) | 6 | 80 | 0.91 | -1 | 9 | -0.32 | nt | nt
O=S(=O)(NC(=NC1CCCC1)C(F)(F)F)c1ccccc1 | -6 | 136 | 0.69 | 5 | 1 | 0.0016 | nt | nt
CN1CC=C2C(C#N)=C(N)C(C#N)(C#N)C(c3cccc(Cl)c3Cl)C2C1 (stereo not given) | 4 | 35 | 0.68 | 4 | -1 | 64* | 243* | 236*
Cc1nc(SCC(=O)NCc2ccco2)c2c(C)c(C)sc2n1 | 5 | 81 | 0.11 | -11 | 16 | 11* | -10 | -43
CCCc1nc(SCC(=O)N2CCCc3ccccc32)c2c(=O)n(C)c(=O)n(C)c2n1 | 8 | 26 | -1.4* | 7 | 0 | 2.9* | ? | -37
CCc1ccc(Cn2nnc(C(=O)Nc3cccc(C)c3)c2N)cc1 | 4 | 89 | 0.15 | -1 | 4 | -0.15 | nt | nt
COc1ccc(CCNC(=O)c2ccc(NS(=O)(=O)c3c(C)noc3C)cc2)cc1OC | 7 | 76 | -0.00064 | 4 | -11 | -1.8 | nt | nt
CC(NS(=O)(=O)c1ccccc1)C(c1cccs1)N1CCN(C)CC1 (stereo not given) | 2 | 90 | -0.3 | nt | 1 | -0.21 | nt | nt
CCOC(=O)C1CCN(c2nc3ccccc3nc2C(C#N)C(=O)OC(C)C)CC1 (stereo not given) | -18 | 91 | -0.37 | 5 | 2 | 28* | 6.4 | -33
O=C(NC1CCCCC1)C(c1ccco1)N(Cc1cccnc1)C(=O)C1COc2ccccc2O1 (stereo not given) | -22 | 97 | -1.5 | 5 | 0 | 0.79 | nt | nt
SMILES | FXIIa inh mix | Her2 expr inh | M1 antag | JNK3 inh | FXIa inh mix | M1 ag | M1 ag confirm | M4 agonist ctr
CCN1CC=C2C(C#N)=C(N)C(C#N)(C#N)C(CCc3ccccc3)C2C1 (stereo not given) | -17 | 79 | -2.5* | -7 | 1 | 32* | 247* | ?
O=C(Nc1ccc(S(=O)(=O)N2CCCCC2)cc1)c1ccncc1 | -1 | 84 | -0.55 | 1 | 1 | -2.9* | -22* | -72*
COc1cccc2c1OC1(C)CC2NC(=O)N1c1cccc(C(=O)Nc2ccc3c(c2)OCCO3)c1 (stereo not given) | -1 | 106 | 0.45 | nt | 3 | 7.8* | -16 | ?
C=CCn1cnc2c(c1=O)c1nc3ccccc3nc1n2/N=C/c1cc(OC)c(OC)c(OC)c1 | -14 | -25* | -2.2* | 2 | 7 | 11* | -33* | -87
CCS(=O)(=O)N1CCC(C(=O)NCCc2ccccc2)CC1 | 1 | 107 | 0.81 | -3 | -1 | 0.14 | nt | nt
O=C(COC(=O)CN1C(=O)C2CC=CCC2C1=O)Nc1cc(C(F)(F)F)ccc1N1CCOCC1 (stereo not given) | 0 | 83 | -0.59 | 5 | 1 | 3.6* | ? | ?
O=C(CCCCCNc1nc(=S)[nH]c2ccccc12)N1CCN(c2ccccn2)CC1 | 3 | 85 | -1.6 | nt | 7 | 15* | -9 | -32
COc1cc2[nH]c(=O)n(CCCCCC(=O)N3CCN(c4ccccc4)CC3)c(=O)c2cc1OC | 3 | 131 | -1.8 | nt | 4 | 2.8* | -6.8 | -12
CN1C(=O)c2c(sc3c2CC(C)(C)SC3)N2CCN=C12 | -11 | 83 | -1.1 | -7 | 0 | 0.21 | nt | nt
CCOc1ccc2oc(-c3ccccc3)c(C(=O)N3CCN(CCO)CC3)c2c1 | 8 | 62 | -0.62 | -1 | -66 | 4.2* | -9.5 | ?
CCCCn1c(=O)[nH]c(=O)c2c1nc(COC(=O)c1c(C)noc1C)n2CCC | 6 | 77 | 0.0083 | 5 | 7 | 0.46 | nt | nt
CCCCNC(=O)C(C#N)c1nc2ccccc2nc1N1CCCC1 (stereo not given) | -14 | 77 | -1.8 | 7 | 0 | 54* | 856* | 750*
CNC(=O)CN(c1ccc(C(C)C)cc1)S(C)(=O)=O | 0 | nt | -0.00053 | nt | 5 | 0.59 | nt | nt
COc1ccc(N2C(N)=C(C#N)C(c3cccnc3)C3=C2CC(C)(C)CC3=O)cc1 (stereo not given) | -12 | 88 | -0.14 | 0 | 6 | 0.24 | nt | nt
CCn1c(N2CCC(Cc3ccccc3)CC2)nc2c1c(=O)[nH]c(=O)n2C | 3 | 83 | -0.9 | 1 | 28 | 5.4* | ? | -84
